# The supplement of paper PMC7380943
# Where a name gives a salt, the structure may show the parent alone. ± gives the standard deviation of the averaged measurements.
# How the values were obtained:
# [1] = test system: CLZ3 (HCA2 human fibroblast dual HR-NHEJ reporter); assay: NHEJ repair efficiency (GFP+ cells) relative to control (log10 fold); higher = more non-homologous end joining; conditions: 5 µM; doxycycline 0.5 ug/mL
# [2] = test system: CLZ3 (HCA2 human fibroblast dual HR-NHEJ reporter); assay: HR repair efficiency (tdTomato+ cells) relative to control (log10 fold); higher = more homologous recombination; conditions: 5 µM; doxycycline 0.5 ug/mL
# 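For HR repair efficiency (tdTomato+ cells) relative to control in this document: compound given one day before doxycycline, which switches on I-SceI endonuclease expression to create double-strand breaks within the integrated reporter.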
# 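For NHEJ repair efficiency (GFP+ cells) relative to control in this document: compound given one day ahead of doxycycline, which switches on I-SceI endonuclease to cut the chromosomally integrated reporter and create DSBs.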
SMILES,NHEJ repair efficiency (log10) [1],HR repair efficiency (log10) [2]
CC(C)=CCOc1c2ccoc2cc2oc(=O)ccc12 [Isoimperatorin],-0.032 ± 0.014,0.0188 ± 0.0059
O=C(/C=C/C=C/c1ccc2c(c1)OCO2)N1CCCCC1 [Piperine],0.0542,0.0832
COc1ccc(-c2cc(=O)c3c(O)c(OC)c(O)cc3o2)cc1 [Pectolinarigenin],-0.0149,-0.0222
COc1ccc([C@@H]2CC(=O)c3c(O)cc(O[C@@H]4O[C@H](CO[C@@H]5O[C@@H](C)[C@H](O)[C@@H](O)[C@H]5O)[C@@H](O)[C@H](O)[C@H]4O)cc3O2)cc1O [Hesperidin],0.196,0.258
O=C(CCc1ccc(O)cc1)c1c(O)cc(O)cc1O[C@@H]1OC(CO)[C@@H](O)[C@@H](O)C1O (some centres not stated) [Phloridzin],-0.0404 ± 0.071,0.0182 ± 0.039
O=C1c2ccccc2C(=O)c2c1cc(O)c(CO)c2O [Lucidin],0.134,0.258
CC1(C)C=Cc2c(ccc3c2OC[C@@H](c2ccc(O)cc2O)C3)O1 [Glabridin],-0.0493,-0.0637
O=C1OC2(c3ccccc3Oc3ccccc32)c2ccccc21 [Fluoran],0.0054,0.0374
Cc1cc(=O)c2c(O)c3c(cc2o1)OC(C)(C)[C@@H](O[C@@H]1O[C@H](CO)[C@@H](O)[C@H](O)[C@H]1O)C3 [Sec-O-Glucosylhamaudol],-0.132,-0.0801
C=C(C)[C@@H]1CC[C@]2(C)CC[C@]3(C)[C@H](CC[C@@H]4[C@@]5(C)CC[C@H](O)C(C)(C)[C@@H]5CC[C@]43C)[C@@H]12 [Lupeol],0.0011,0.06
O=C(O)[C@H]1O[C@@H](Oc2cc(O)c3c(=O)cc(-c4ccc(O)cc4)oc3c2)[C@H](O)[C@@H](O)[C@@H]1O [Apigenin-7-O-Glucronide],-0.216,0.161
CCOC(=O)c1cc(O)c(O)c(O)c1 [Gallic Acid Ethyl Ester],0.018,0.00694
COc1cc2c(cc1O)C[C@H]1c3cc(O)c(OC)cc3CC[N@@+]1(C)C2 [Phellodendrine],0.199,-0.099
COc1cc([C@@H]2[C@H]3CO[C@@]4(O)C(=O)[C@@H]2C=C([C@H]2Oc5cc(O)cc(O)c5C(=O)[C@@H]2O)[C@@H]34)ccc1O [Silydianin],-0.0155 ± 0.092,0.076 ± 0.0068
C=C1C[C@@]2(O)O[C@@]3(C[C@H]2C(C)C)[C@@H](C)CC[C@@H]13 [Curcumol],-0.0784,0.163
CCCCCC=CC(=O)CCc1ccc(O)c(OC)c1 [6-Shogaol],-0.0185,-0.0794
COc1c2c(cc3oc(CO)cc(=O)c13)O[C@H](C(C)(C)O)C2 [Cimifugin],0.0139,-0.0036
CC1OC(OC2C(OC3CCC4(C)C(CCC5(C)C4CC=C4C6CC(C)(C)CCC6(C(=O)OC6OC(COC7OC(CO)C(O)C(O)C7O)C(O)C(O)C6O)CCC45C)C3(C)CO)OCC(O)C2O)C(O)C(O)C1O (configuration not stated) [Dipsacoside B],-0.0161 ± 0.011,0.00385 ± 0.11
N[C@@H](Cc1ccc(O)c(O)c1)C(=O)O [Levodopa],0.0328,0.0905
C/C=C(/C)C(=O)O[C@@H]1[C@H](OC(=O)CC(C)C)c2c(ccc3ccc(=O)oc23)OC1(C)C [Praeruptorin C],-0.0108,0.00182
COc1ccc2c(c1O)-c1c(O)c(OC)cc3c1[C@H](C2)[N+](C)(C)CC3 [Magnoflorine hydrochloride],-0.0605,-0.0478
O=C(/C=C/c1ccc(O)c2oc(-c3ccc(O)c(O)c3)cc12)O[C@H](Cc1ccc(O)c(O)c1)C(=O)O [Salvianolic Acid C],-0.0345,-0.0113
C[C@H](CCC(=O)NCCS(=O)(=O)O)[C@H]1CC[C@H]2[C@@H]3C[C@H](O)[C@@H]4C[C@H](O)CC[C@]4(C)[C@H]3CC[C@]12C [Taurohyodeoxycholic Acid],0.0397,0.133
C[C@]1(O)C[C@@H](O)[C@]2(O)C=CO[C@@H](O[C@H]3O[C@H](CO)[C@@H](O)[C@H](O)[C@H]3O)[C@@H]21 [Harpagide],0.0851,-0.126
OC[C@@H]1O[C@@H](OC[C@H]2O[C@@H](OC/C=C/c3ccccc3)[C@H](O)[C@@H](O)[C@@H]2O)[C@H](O)[C@H]1O [Rosarin],0.0801,0.118
O=C(/C=C/c1ccc(O)cc1)C1=C(O)C(O)([C@@H]2O[C@H](CO)[C@@H](O)[C@H](O)[C@H]2O)C(O)=C([C@@H]2O[C@H](CO)[C@@H](O)[C@H](O)[C@H]2O)C1=O (some centres not stated) [Hydroxysafflor yellow A],0.0258,0.0597
